Data: PubChem BioAssay AID1159580 (chemical genetic matrix, 2015)
Values joined by “and” are separate entries in the source; they are usually repeats but may differ in a detail not shown here. Equal entries are not always repeated. In all, about 5,500 compounds went through this assay and about 2,000 (36%) were called active. Inconclusive results (about 18%) are left out. Rule as the data show it: active = normalized growth mostly below about 0.91 (no sharp cut-off); inconclusive = no clear call, values can overlap the other calls; inactive = mostly above about 0.92. The list shows a part of the results.

Assay: chemical genetic growth profiling, strain panel (AID 1159580);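 also: tested at 20 µM; growth read once vehicle control cultures reached saturation at 30 °C; 1 = growth at the plate median or of vehicle wells; lower values mean less growth of the strain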
Details: growth OD

Measured: normalized growth

CN/C(=C\[N+](=O)[O-])NCCSCc1ccc(CN(C)C)o1
inactive: S. cerevisiae deletion strains, locus YKL009W, strain mrt4, stronger effect = lower value 1.02 | S. cerevisiae deletion strains, locus YKL068W, stronger effect = lower value 0.999 | S. cerevisiae deletion strains, locus YKL085W, strain MDH1 (second series), stronger effect = lower value 1.01 | S. cerevisiae deletion strains, locus YKL085W, strain MDH1, stronger effect = lower value 1.01 | S. cerevisiae deletion strains, locus YKL160W, strain elf1, stronger effect = lower value 0.988 | S. cerevisiae deletion strains, locus YKL190W, strain CNB1, stronger effect = lower value 1.01 | S. cerevisiae deletion strains, locus YKR001C, strain vps1, stronger effect = lower value 0.993 | S. cerevisiae deletion strains, locus YKR026C, strain gcn3, stronger effect = lower value 1 | S. cerevisiae deletion strains, locus YKR091W, strain srl3, stronger effect = lower value 0.988 | S. cerevisiae deletion strains, locus YLL001W, strain dnm1, stronger effect = lower value 0.989 | S. cerevisiae deletion strains, locus YLL026W, stronger effect = lower value 0.992 | S. cerevisiae deletion strains, locus YLL041C, strain sdh2, stronger effect = lower value 0.979 | S. cerevisiae deletion strains, locus YLR027C, strain aat2, stronger effect = lower value 0.989 | S. cerevisiae deletion strains, locus YLR039C, strain RIC1, stronger effect = lower value 1.05 | S. cerevisiae deletion strains, locus YLR058C, strain SHM2, stronger effect = lower value 1.03 | S. cerevisiae deletion strains, locus YLR102C, strain apc9, stronger effect = lower value 0.977 | S. cerevisiae deletion strains, locus YLR113W, strain HOG1, stronger effect = lower value 0.996 | S. cerevisiae deletion strains, locus YLR221C, strain rsa3, stronger effect = lower value 0.993 | S. cerevisiae deletion strains, locus YLR258W, strain gsy2, stronger effect = lower value 0.99 | S. cerevisiae deletion strains, locus YLR262C, strain YPT6 (second series), stronger effect = lower value 0.972 | S. cerevisiae deletion strains, locus YLR262C, strain YPT6, stronger effect = lower value 1.11 | S. cerevisiae deletion strains, locus YLR268W, strain sec22, stronger effect = lower value 0.997 | S. cerevisiae deletion strains, locus YLR320W, strain mms22, stronger effect = lower value 0.99 | S. cerevisiae deletion strains, locus YLR330W, strain CHS5, stronger effect = lower value 1.01 | S. cerevisiae deletion strains, locus YLR342W, strain FKS1 (second series), stronger effect = lower value 1.01 | S. cerevisiae deletion strains, locus YLR342W, strain FKS1, stronger effect = lower value 0.969 | S. cerevisiae deletion strains, locus YLR357W, strain rsc2, stronger effect = lower value 0.908 | S. cerevisiae deletion strains, locus YLR370C, strain arc18, stronger effect = lower value 0.982 | S. cerevisiae deletion strains, locus YLR371W, strain rom2, stronger effect = lower value 0.983 | S. cerevisiae deletion strains, locus YLR384C, strain iki3, stronger effect = lower value 0.989 | S. cerevisiae deletion strains, locus YLR418C, strain cdc73, stronger effect = lower value 0.994 | S. cerevisiae deletion strains, locus YML016C, strain PPZ1, stronger effect = lower value 1.02 | S. cerevisiae deletion strains, locus YML032C, strain rad52, stronger effect = lower value 0.977 | S. cerevisiae deletion strains, locus YML120C, strain ndi1, stronger effect = lower value 0.981 | S. cerevisiae deletion strains, locus YML124C, strain tub3, stronger effect = lower value 0.991 | S. cerevisiae deletion strains, locus YMR058W, strain fet3, stronger effect = lower value 0.979 | S. cerevisiae deletion strains, locus YMR078C, strain ctf18, stronger effect = lower value 0.987 | S. cerevisiae deletion strains, locus YMR125W, strain sto1, stronger effect = lower value 0.982 | S. cerevisiae deletion strains, locus YMR129W, stronger effect = lower value 0.995 | S. cerevisiae deletion strains, locus YMR205C, strain PFK2, stronger effect = lower value 0.976 | S. cerevisiae deletion strains, locus YMR223W, strain ubp8, stronger effect = lower value 0.996 | S. cerevisiae deletion strains, locus YMR231W, strain pep5, stronger effect = lower value 0.997 | S. cerevisiae deletion strains, locus YMR263W, strain SAP30, stronger effect = lower value 1.04 and 1 | S. cerevisiae deletion strains, locus YMR307W, strain GAS1, stronger effect = lower value 1.07 and 1.03 | S. cerevisiae deletion strains, locus YNL067W, strain RPL9B, stronger effect = lower value 1.04 | S. cerevisiae deletion strains, locus YNL071W, strain lat1, stronger effect = lower value 0.987 | S. cerevisiae deletion strains, locus YNL128W, strain TEP1, stronger effect = lower value 1.02 | S. cerevisiae deletion strains, locus YNL153C, strain GIM3, stronger effect = lower value 1.01 | S. cerevisiae deletion strains, locus YNL175C, strain NOP13, stronger effect = lower value 0.997 | S. cerevisiae deletion strains, locus YNL183C, strain NPR1, stronger effect = lower value 0.944 | S. cerevisiae deletion strains, locus YNL197C, strain WHI3, stronger effect = lower value 1.01 | S. cerevisiae deletion strains, locus YNL209W, strain ssb2, stronger effect = lower value 0.994 | S. cerevisiae deletion strains, locus YNL224C, strain SQS1, stronger effect = lower value 0.998 | S. cerevisiae deletion strains, locus YNL233W, strain BNI4, stronger effect = lower value 1.03 | S. cerevisiae deletion strains, locus YNL248C, strain rpa49, stronger effect = lower value 0.98 | S. cerevisiae deletion strains, locus YNL250W, strain rad50, stronger effect = lower value 0.982 | S. cerevisiae deletion strains, locus YNL271C, strain bni1, stronger effect = lower value 0.974 | S. cerevisiae deletion strains, locus YNL298W, strain CLA4, stronger effect = lower value 1 | S. cerevisiae deletion strains, locus YNL307C, strain MCK1, stronger effect = lower value 0.986 | S. cerevisiae deletion strains, locus YNL322C, strain KRE1 (second series), stronger effect = lower value 0.96 | S. cerevisiae deletion strains, locus YNL322C, strain KRE1, stronger effect = lower value 1.01 | S. cerevisiae deletion strains, locus YNR049C, strain mso1, stronger effect = lower value 0.988 | S. cerevisiae deletion strains, locus YNR052C, strain pop2, stronger effect = lower value 0.984 | S. cerevisiae deletion strains, locus YOL006C, strain TOP1, stronger effect = lower value 1.13 | S. cerevisiae deletion strains, locus YOL012C, strain htz1 1.11 | S. cerevisiae deletion strains, locus YOL147C, strain pex11, stronger effect = lower value 0.99 | S. cerevisiae deletion strains, locus YOR001W, strain rrp6, stronger effect = lower value 0.982 | S. cerevisiae deletion strains, locus YOR061W, strain CKA2, stronger effect = lower value 1.02 | S. cerevisiae deletion strains, locus YOR069W, strain VPS5, stronger effect = lower value 1.02 | S. cerevisiae deletion strains, locus YOR070C, strain gyp1, stronger effect = lower value 0.989 | S. cerevisiae deletion strains, locus YOR080W, strain dia2, stronger effect = lower value 0.99 | S. cerevisiae deletion strains, locus YOR083W, strain WHI5 (second series), stronger effect = lower value 1.02 | S. cerevisiae deletion strains, locus YOR083W, strain WHI5, stronger effect = lower value 0.982 | S. cerevisiae deletion strains, locus YOR106W, strain vam3, stronger effect = lower value 0.999 | S. cerevisiae deletion strains, locus YOR136W, strain idh2, stronger effect = lower value 0.982 | S. cerevisiae deletion strains, locus YOR144C, strain elg1, stronger effect = lower value 0.992 | S. cerevisiae deletion strains, locus YOR184W, strain ser1, stronger effect = lower value 0.994 | S. cerevisiae deletion strains, locus YOR231W, strain MKK1, stronger effect = lower value 0.99 | S. cerevisiae deletion strains, locus YOR265W, strain rbl2, stronger effect = lower value 0.974 | S. cerevisiae deletion strains, locus YOR270C, strain vph1, stronger effect = lower value 1 | S. cerevisiae deletion strains, locus YOR290C, strain snf2, stronger effect = lower value 0.996 | S. cerevisiae deletion strains, locus YOR316C, strain cot1, stronger effect = lower value 0.985 | S. cerevisiae deletion strains, locus YPL051W, strain arl3, stronger effect = lower value 1 | S. cerevisiae deletion strains, locus YPL055C, strain LGE1, stronger effect = lower value 0.991 | S. cerevisiae deletion strains, locus YPL078C, strain atp4, stronger effect = lower value 0.982 | S. cerevisiae deletion strains, locus YPL106C, strain sse1, stronger effect = lower value 0.956 | S. cerevisiae deletion strains, locus YPL240C, strain hsp82, stronger effect = lower value 0.99 | S. cerevisiae deletion strains, locus YPL241C, strain CIN2, stronger effect = lower value 1 | S. cerevisiae deletion strains, locus YPL256C, strain CLN2, stronger effect = lower value 0.968 | S. cerevisiae deletion strains, locus YPR119W, strain clb2, stronger effect = lower value 0.988 | S. cerevisiae deletion strains, locus YPR141C, strain kar3, stronger effect = lower value 0.995 | S. cerevisiae deletion strains, locus YPR163C, strain tif3, stronger effect = lower value 0.993 | S. cerevisiae deletion strains, locus YPR167C, strain met16, stronger effect = lower value 0.98 | S. cerevisiae deletion strains, strain wtn01, stronger effect = lower value 0.987 | S. cerevisiae strains, strain wild type, stronger effect = lower value 1.02
